High-throughput results: PubChem, The Scripps Research Institute Molecular Screening Center
Only a selection was taken, and hits are over-represented in it overall.
TbREL1 primary: TbREL1 inhibition, primary screen. P86926. TbREL1 RNA ligation, FRET fluorescence. inhibition, % at 9.66 µM. 0.49% of 89,000 active. AID 1117264;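 active means inhibition above the mean inhibition across all screened compounds plus 3 SD, cut at about 11% in these data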
Target sequence (P86926 whole entry, looked up): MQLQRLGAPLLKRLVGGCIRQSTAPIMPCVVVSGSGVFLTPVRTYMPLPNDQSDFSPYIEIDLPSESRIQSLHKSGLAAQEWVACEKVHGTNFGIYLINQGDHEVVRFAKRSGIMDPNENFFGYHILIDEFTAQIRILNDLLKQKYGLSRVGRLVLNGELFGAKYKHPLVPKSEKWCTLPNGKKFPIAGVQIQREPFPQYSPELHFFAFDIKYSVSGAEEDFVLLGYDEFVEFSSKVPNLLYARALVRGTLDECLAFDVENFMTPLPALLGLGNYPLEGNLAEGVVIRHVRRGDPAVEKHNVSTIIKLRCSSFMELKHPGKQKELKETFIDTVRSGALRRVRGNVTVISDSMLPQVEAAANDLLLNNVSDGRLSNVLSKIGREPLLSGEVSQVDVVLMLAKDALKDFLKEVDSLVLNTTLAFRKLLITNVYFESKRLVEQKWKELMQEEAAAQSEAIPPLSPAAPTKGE
TbREL1 confirm: TbREL1 inhibition, confirmation | shares compounds with TbREL1 primary | TbREL1 RNA ligation, FRET fluorescence | inhibition, % at 9.66 µM | 37% of 390 active | AID 1117282;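 active means mean inhibition across replicates above a set limit taken from the earlier primary screen, cut at about 11% in these data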
Of the large screens only hits and unclear results are named; the others gave an inactive call (follow-up assays come after a bar, where shown).

CN(C)CCCN(C(=O)c1ccc(S(=O)(=O)N(C)C2CCCCC2)cc1)c1nc2ccc(F)cc2s1	TbREL1 primary 11 | TbREL1 confirm inactive
COc1ccc(NC(=O)CSc2ncnc3scc(-c4ccc(C)cc4)c23)cc1OC	none
COc1ccc(C(CCNCc2ccc(OC(C)C)cc2)c2ccccc2OC)cc1 (centres undefined)	TbREL1 primary 15 | TbREL1 confirm 19
Cc1cc(Oc2cccnc2)ccc1NC(=O)Cc1cn(C)c2ccccc12	none
COc1cccc(/C=N/NC(=O)CNC(=O)CCc2ccccc2)c1O	none
CCN(Cc1ccccc1)S(=O)(=O)c1ccc(C(=O)N(CCCN(C)C)c2nc3ccc(F)cc3s2)cc1	none
O=C(c1ccc(Cl)cc1)C1CCN(c2ncnc3sccc23)CC1	none
CCC[C@H]1[C@@H](NC(=O)c2ccc(OC)cc2)CC[C@@]23CCCN2C(=O)CCC[C@@H]13	none
Cc1occc1C(=O)N/N=C/c1ccc[nH]1	none
Cn1cc(C(=O)N/N=C/C(Br)=C\c2ccccc2)ccc1=O	none
Brc1ccc(Cn2nnc(-c3ccc(N4CCOCC4)cc3)n2)cc1	none
S=C(NCc1ccccc1)NCc1ccco1	none
CC(C)c1c(Cl)c(O)c(-c2ccccc2)c(=O)n1-c1ccc(F)cc1	TbREL1 primary 17 | TbREL1 confirm 13
Clc1ccc(OCCCNCc2ccccc2)c(Br)c1	none
COc1ccc(Cn2c(C)nc3c(c(=O)c4ccccc4n3C)c2=O)cc1	none
CN(C)CCCN(C(=O)c1ccc(S(=O)(=O)N(C)C2CCCCC2)cc1)c1nc2ccc(Br)cc2s1	TbREL1 primary 16 | TbREL1 confirm inactive
O=C(CCn1nnc2ccccc21)N1CCN(Cc2ccc3c(c2)OCO3)CC1	none
Cc1ccc(C(=O)NCCn2c(N)c(C#N)c3nc4ccccc4nc32)cc1	none
CN1CCN(c2ccc(NC(=O)c3cccs3)cc2)CC1	none
Clc1ccc(-c2nnc3n2N=C(c2ccc(-c4ccccc4)cc2)CS3)cc1	none
CN(C)CCCN(C(=O)c1ccc(S(=O)(=O)N2CCCC2)cc1)c1nc2ccc(Br)cc2s1	none
COc1cccc(CNC(=O)[C@H]2CCCN2C(=O)[C@H]2CCCN2S(=O)(=O)c2cccc(C)c2)c1	none
N#Cc1ccccc1N1CCN(S(=O)(=O)c2ccc3c(c2)CCC(=O)N3)CC1	none
COc1cccc(CNC(=O)C2C3C=CC4(CN(Cc5ccccc5)C(=O)C24)O3)c1OC (centres undefined)	none
CCCCCCOC(=O)CCn1[nH]c(=O)c2ccccc2c1=O	none
COc1ccc2c(=O)c3c(=O)n(Cc4ccco4)c(-c4ccccc4)nc3oc2c1	none
CCCCNC(=O)C[C@H]1C[C@@]2(C(=O)OC)C(=C[C@H](COCc3ccccc3)O[C@@H]2C)N(CCc2ccc(OC)c(OC)c2)C1=O	none
O=C(O)COCc1nc2ccccc2s1	TbREL1 primary 12 | TbREL1 confirm inactive
CC(C)(C)OC(=O)C1[C@H](O)C=CC[C@H]1S(=O)c1ccccc1 (some centres undefined)	none
O=C(CSc1nnc(Cc2cccs2)n1-c1ccc(Cl)cc1)Nc1ccc(OCc2ccccc2)cc1	none
CC(=O)O[C@H]1[C@H](OC(C)=O)C[C@]2(OC(C)=O)C[C@H]1OC2=O	none
COc1ccc(N2CCCN(CC(=O)Nc3ccc(Cl)c(Cl)c3)CC2)cc1	none
CSCCC(NC(=O)COc1ccccc1)C(=O)N1CCN(c2ccccc2O)CC1 (centres undefined)	TbREL1 primary 42 | TbREL1 confirm inactive
COCCCNC(=O)C1CCN(S(=O)(=O)c2ccc3[nH]c(=O)oc3c2)CC1	TbREL1 primary 19 | TbREL1 confirm 24
O=C(CSc1nnc(-c2cccnc2)n1-c1ccccc1)c1ccccc1Cl	none
CNC(C)C(=O)NC(C(=O)N1CCCC1C(=O)Nc1cccc2ncccc12)C(C)C (centres undefined)	none
Cn1cccc1/C=C1\SC(=S)N(NC(=O)c2ccccc2)C1=O	none
O=C(O)c1cnn2c(C(F)(F)F)cc(-c3ccco3)nc12	none
O=[N+]([O-])c1ccccc1/C=C/C=Nn1c(-c2ccc(F)cc2)n[nH]c1=S	none
O=C(/C=C/c1ccco1)Oc1cc(Br)cc(/C=N/NC(=O)c2ccccc2O)c1	none
O=C(NCc1ccc(Cl)cc1)O[C@H]1CC[C@@]23CCCN2C(=O)CCC[C@H]3C1	none
